Pol kappa inh – inhibitors of human DNA polymerase kappa; Q9UBT6; purified Pol kappa, fluorescent DNA synthesis assay, 10 min; Potency, µM (series often up to 107 µM), most hits filed as inhibitors; actives 0.53% (n = 400,000); AID 588579
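Readout: fluorescence, taken kinetically at 0 and 10 min. Conditions: 10 nM Pol kappa, 15 min RT compound preincubation, 50 nM substrate final. Controls: enzyme-free buffer wells.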
FEN1 inhibitor – blocks human flap endonuclease 1 | Potency, µM (top dose mostly 114 µM), usual class: inhibitors | Recombinant FEN1 flap cleavage, fluorescence, 15 min | AID 588795 | actives 0.35% (n = 390,000); note: nearly all actives have a fitted effect of over 65% in size
Target sequence (P39748 whole entry, looked up): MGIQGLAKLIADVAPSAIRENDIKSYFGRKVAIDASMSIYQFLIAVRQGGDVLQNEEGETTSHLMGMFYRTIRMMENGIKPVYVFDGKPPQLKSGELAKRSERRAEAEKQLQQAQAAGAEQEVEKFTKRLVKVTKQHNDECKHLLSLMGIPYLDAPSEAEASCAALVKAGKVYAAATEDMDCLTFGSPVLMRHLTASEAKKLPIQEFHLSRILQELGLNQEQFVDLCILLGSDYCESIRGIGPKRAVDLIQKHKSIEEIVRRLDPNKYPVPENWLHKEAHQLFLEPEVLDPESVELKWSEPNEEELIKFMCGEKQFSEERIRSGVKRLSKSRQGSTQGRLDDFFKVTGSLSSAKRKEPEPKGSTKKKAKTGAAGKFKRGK
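Concentration–response screening of FEN1 (10 nM): 15 min compound preincubation at room temperature, reaction started with 50 nM substrate and read at 0 and 15 min. Corrected, normalized data were fitted by a four-parameter Hill equation.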
Pol beta inh – blocks human DNA polymerase beta activity | P06746 | Pol beta primer extension/strand displacement, fluorescence kinetic | Potency, µM (top dose mostly 114 µM), usual class: inhibitors | actives 1.3% (n = 340,000) | AID 485314
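Enzyme-only controls used 10 nM Pol beta; buffer lacking enzyme served as negative control. Compound preincubated 15 min, then 50 nM substrate added; 0 and 10 min reads at room temperature.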
POLH inh – blocks human DNA polymerase eta activity; Potency, µM (doses to about 114 µM), most hits filed as inhibitors; Q9Y253; actives 1.2% (n = 390,000); recombinant Pol eta, fluorescent DNA replication assay
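Pol eta at 10 nM preincubated with compounds 15 min at room temperature; reaction started with fluorescent substrate (50 nM final) and read kinetically at 0 and 10 min.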
Pol iota inh – DNA polymerase iota (human) inhibition; Pol iota fluorescent replication assay, 10 min; actives 1% (n = 390,000); Potency, µM (highest dose often 115 µM), hits mostly inhibitors; Q9UNA4
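Fluorescent replication assay read twice, at 0 min and 10 min after adding 50 nM (final) substrate. Enzyme (10 nM) and compounds were first incubated 15 min at room temperature; enzyme-free buffer wells were negative controls.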
WRN inhibitor – WRN helicase (human) inhibition; Q14191; WRN helicase unwinding, fluorescent forked duplex, kinetic; Potency, µM (doses to about 114 µM), actives largely listed as inhibitors; actives 0.46% (n = 360,000); AID 651768; note: nearly all actives have a fitted effect of over 55% in size
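WRN at 20 nM final preincubated with compound 15 min at room temperature; reaction started with 100 nM fluorophore/quencher forked duplex oligonucleotide and 2 mM ATP final. Unwinding followed kinetically by red fluorescence (ex 525, em 598 nm).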
Numbers stand for hits; . = inactive; ? = inconclusive; / = no result given; ! = not confirmed by another sample; [ ] = dose if it differs, or a comment. Most compounds without a hit are left out; they make up all but 2.4% or so of the library. Calls come from the whole dose curve; as a rule, active = well fitted curve in the direction sought with a large enough effect; inconclusive = small, poorly fitted or top-dose-only effect, or another doubt; inactive = no such curve, though single readings can be large; an effect the other way counts as inactive or inconclusive.

SMILES	Pol kappa inh	FEN1 inhibitor	Pol beta inh	POLH inh	Pol iota inh	WRN inhibitor
O=C(Nc1ccc(F)cc1)[C@H](CSCc1ccccc1)N1Cc2ccccc2C1=O	.	?	.	.	.	/
COc1cc(OC)cc(C(=O)OCC(=O)NCc2ccco2)c1	.	.	/	?	45µM	.[11.6 µM]
CC1=NN(c2ccc(Br)cc2)C(=O)/C1=C/c1ccc(-c2ccccc2C(=O)O)o1	.	?	.	79.4µM	?	.[11.6 µM]
O=C(O)C(S)C(S)C(=O)O (configuration not stated)	?	.	/	?	?	.
CN(C[C@H](Cc1ccccc1)N(C[C@H](CC1CCCCC1)N(CCc1ccccc1)N=O)N=O)N=O	?	.	.	.	89µM	.
O=S(=O)(Cc1cc(NCc2ccccc2)nc(-c2ccncc2)n1)c1ccccc1	.	.	79µM	.	.	.
ON=C1c2cc(OCCN3CCCCC3)ccc2-c2ccc(OCCN3CCCCC3)cc21	.	32µM	.	.	.	.
CN(C)c1ccc(/C=c2\[nH]c(=O)/c(=C\c3ccc(N(C)C)cc3)[nH]c2=O)cc1	.	.	/	/	?	/
COc1ccc(N=C2S/C(=C\c3cc(C)n(C)c3C)C(=O)N2CC(C)C)cc1	.	.	.	.	.	.
O=C(Cc1cccs1)Nc1ccc(F)cc1F	.	.	.	79.4µM	.	.
CCCCCCCCCCCCCCCC(=O)N[C@@H](COP(=O)(O)O)C(=O)O	27µM!	/	/	/	/	/
COc1ccc(NCc2ccc([N+](=O)[O-])s2)c(OC)c1	.	?	22µM	?	.	.
COc1ccc(N2CCN(C(=O)c3ccc(NC(=O)C4=CSCCO4)cc3)CC2)cc1	.	.	.	.	35µM	.[11.6 µM]
O=C(CCCN1C(=O)/C(=C/c2ccccc2Cl)SC1=S)NCCCN1CCOCC1	.	.	.	.	?	89µM
O=C(N/N=C/C=C/c1ccccc1)c1ccccn1	.	.	.	.	.	.
CCS(=O)(=O)c1c([N+](=O)[O-])ncn1C	.	.	.	.	.	.
COc1ccccc1Nc1c2c(nc3ccc(NC(=O)c4ccc(N(C)C)cc4)cc13)CCCC2	.	.	.	.	.	/
CCOC(=O)CS(=O)(=O)c1nc(-c2ccccc2)cc(C(F)(F)F)n1	.	.	.	.	.	56µM
O=C(/C=C/c1ccco1)N(Cc1ccc(Cl)cc1)C1CCS(=O)(=O)C1 (configuration not stated)	?	.	.	?	40µM	.
O=C(CSc1nnc(-c2ccccc2)c(-c2ccccc2)n1)NCc1ccco1	.	.	.	.	.	.
Cc1ccc(SCc2ccc(C(=O)NCc3ccncc3)cc2)cc1	.	.	?	?	28µM	.[11.6 µM]
Cc1ccc(NC(=O)c2ccc3nc[nH]c3c2)cc1C	.	.	.	.	.	.
O=C(N/N=C/c1ccc(O)cc1O)c1ccc(NC(=O)C2CCCCC2)cc1	.	.	.	35µM	?	.[11.6 µM]
O=C(O)c1ccc(S(=O)(=O)N(Cc2ccccc2)Cc2ccccc2)cc1	.	.	.	.	.	.
CN1C2CCCC1CC(NC(=O)c1nn(C)c3ccccc13)C2 (configuration not stated)	.	/	/	/	/	/
SMILES	Pol kappa inh	FEN1 inhibitor	Pol beta inh	POLH inh	Pol iota inh	WRN inhibitor
CCN1CCCC1CNC(=O)c1ccc2c(c1)NC(=O)/C(=C\c1ccccc1Cl)S2 (configuration not stated)	/	/	/	.	/	.
CCCC[C@@H](C)/C=C(C)/C=C(\C)C(=O)NC1=C[C@@](O)(/C=C/C=C/C=C/C(=O)NC2=C(O)CCC2=O)[C@@H]2O[C@@H]2C1=O	26.7µM	/	/	/	/	/
COc1cccc(NC(=O)CCCn2nc(C)c3c(C)n(-c4ccccc4)nc3c2=O)c1	.	.	.	.	.	.
COc1ccc(C(=O)Nc2ccc(NC(=O)c3ccco3)cc2)cc1	.	.	.	.	.	.
Cc1cc(N)c2ccccc2[n+]1CCCCCCCCCCCCCC[n+]1c(C)cc(N)c2ccccc21	/	/	10µM	?	.	/
O=C(NC(NC(=S)Nc1ccc(F)c([N+](=O)[O-])c1)C(Cl)(Cl)Cl)C(c1ccccc1)c1ccccc1 (configuration not stated)	.	/	/	/	/	/
Cn1c(=O)c2sccc2n2c(CCCC(=O)Nc3ccc(Oc4ccccc4)cc3)nnc12	.	?	.	.	.	/
Cc1noc(NS(=O)(=O)c2ccc(NC(=O)Nc3ccc(Cl)c(Cl)c3)cc2)c1C	.	.	?	50µM	?	.[11.6 µM]
CCc1ccc(Nc2nnc(SCC(=O)NC(=O)CN3CCCC3=O)s2)cc1	.	.	/	44.7µM	44.7µM	.
O=C(c1ccc([N+](=O)[O-])cc1)N1CCN(C(=O)c2ccco2)CC1	.	.	.	.	.	.
CCCCN1/C(=C/c2ccc3ccccc3[n+]2CC)Sc2ccccc21	.	40µM	50µM	.	.	.
CCCNC(=O)C1CCC(Cn2c(=O)c3sccc3n(CC(=O)N(CC)CC)c2=O)CC1 (configuration not stated)	.	.	.	.	.	/
O=C(/C=C/c1ccccc1)c1cc(Br)ccc(=O)c1O	40µM	?	?	?	3.2µM	?
COc1ccc2cc3cc(C(=O)NCc4ccco4)oc3nc2c1	?	?	22.4µM	15.8µM	?	?
CC(=O)Nc1cccc(C(=O)/C=C/c2ccco2)c1	.	.	.	?	?	.
CCOc1ccc2[nH]c(=O)c(CN(Cc3nnnn3Cc3ccco3)C3CCCCC3)cc2c1	.	.	20µM	.	.	.
Cc1ccccc1Nc1nc(N)nc(COC(=O)c2ccccc2)n1	.	.	.	.	.	.
C=CC(C)=C[C@@]1(C)SC(=O)C(C)=C1O	.	/	/	/	/	/
O=S(=O)(O)c1cccc(N=Nc2c(O)ccc3ccccc23)c1	.	?	?	?	.	.
COc1ccc(N=C2S/C(=C\c3ccco3)C(=O)N2CC(C)C)cc1	.	.	79µM	.	.	.
N#C/C(=C(/O)CCl)c1nc2c(s1)CCc1ccccc1-2	.	?	?	35.5µM	?	?
Cn1cnc([N+](=O)[O-])c1SCC(O)CN1CCCCC1 (configuration not stated)	.	.	.	.	.	.
O=c1cc(-c2ccccc2F)[nH]c2cc3c(cc12)OCO3	.	/	/	/	/	/
Cc1ccc(-c2ccc(S(=O)(=O)Nc3cccnc3)cc2)cc1	.	.	50µM	.	.	.
